{"source": "PubChem BioAssay (Tox21)", "note": "Records with an inconclusive call do not appear. Entries that show only a call come without a potency. Values without a mark were called inactive. Calls of active or inactive are those of the source. The call rests on the fitted dose curve; in most records, active means well fitted cell-killing curve with a large enough effect in the repeat runs; inconclusive means weak or mixed curves, or effect the other way; inactive means flat fitted curve, though single readings scatter.", "data": [{"test": "cAMP Responsive Elements (CRE) small molecule antagonists, cell-based qHTS assay: qHTS cell viability counter screen (AID 2060913); further: nearly all actives have a fitted effect of over 40% in size", "conditions": "CRE-bla HEK293T viability, CellTiter-Glo luminescence, 5 h; series mostly up to 92.4 µM", "procedure,_shortened": "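CRE-bla HEK293T cells were seeded in assay medium with 10% dialyzed FBS, incubated 18 hrs at 37 C, then exposed to compounds plus 0.25 uM final NKH477 for 3 hrs. Viability was read by CellTiter-Glo luminescence after 30 min, in the same wells.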", "values": [{"smiles": "CCOC(=O)[C@H](CCc1ccccc1)N[C@@H](C)C(=O)N1Cc2ccccc2C[C@H]1C(=O)O", "Potency": "inactive"}, {"smiles": "O=C(O)C1CCC1", "Potency": "inactive"}, {"smiles": "COC(=O)CCCCCCCC(=O)OC", "Potency": "inactive"}, {"smiles": "CC(=O)OCCN(CCOC(C)=O)c1ccc(N=Nc2ccc([N+](=O)[O-])cc2C#N)cc1", "Potency": "inactive"}, {"smiles": "S=c1nccc[nH]1", "Potency": "inactive"}, {"smiles": "O=[N+]([O-])c1cncn1CCN1CCOCC1", "Potency": "inactive"}, {"smiles": "OCCN1CCNCC1", "Potency": "inactive"}, {"smiles": "CCC1(c2ccccc2)C(=O)NCNC1=O", "Potency": "inactive"}, {"smiles": "O=C(O)c1cn(-c2ccc(F)cc2)c2cc(N3CCNCC3)c(F)cc2c1=O", "Potency": "inactive"}, {"smiles": "CN(CCOc1ccc(CC2SC(=O)NC2=O)cc1)c1ccccn1", "note": "(stereo not given)", "Potency": "inactive"}, {"smiles": "CC/C=C(\\C)C=O", "Potency": "inactive"}, {"smiles": "CC(CN)CC(C)(C)CCN", "note": "(stereo not given)", "Potency": "inactive"}, {"smiles": "CC(C)=CCCC(C)CC(=O)O", "note": "(stereo not given)", "Potency": "inactive"}, {"smiles": "C[C@@H]1CC(=O)NN=C1c1ccc(NN=C(C#N)C#N)cc1", "Potency": "inactive"}, {"smiles": "CCC(Cl)CC(Cl)C(Cl)C(Cl)C(Cl)C(C)Cl", "note": "(stereo not given)", "viability change, negative = cytotoxic": "-10.4% [at 18.9 µM]"}, {"smiles": "Cc1cc(C(C)(C)C)c(O)c(C)c1CC1=NCCN1", "Potency": "inactive"}, {"smiles": "ClC(Cl)(Br)Br", "Potency": "inactive"}, {"smiles": "CCCc1ccc(OCC(=O)N2CCN(C(=O)COc3ccc(CCC)cc3OC)CC2)c(OC)c1", "Potency": "inactive"}, {"smiles": "CCCc1ncc(C[n+]2ccccc2C)c(N)n1", "Potency": "inactive"}, {"smiles": "CN(C)CC/C=C1/c2ccccc2COc2ccc(CC(=O)O)cc21", "Potency": "inactive"}, {"smiles": "CNCCCN1c2ccccc2CCc2ccccc21", "Potency": "inactive"}, {"smiles": "c1ccc(CN(CC2=NCCN2)c2ccccc2)cc1", "Potency": "inactive"}, {"smiles": "ClCCOCCOCCCl", "Potency": "inactive"}, {"smiles": "CCCC(=O)O[C@]1(C(=O)CC)CC[C@H]2[C@@H]3CCC4=CC(=O)CC[C@]4(C)[C@H]3[C@@H](O)C[C@@]21C", "Potency": "inactive"}, {"smiles": "Nc1ccn([C@@H]2O[C@H](CO)[C@@H](O)C2(F)F)c(=O)n1", "Potency": "inactive"}, {"smiles": "CCCC(=O)OC(C)(C)Cc1ccccc1", "Potency": "inactive"}, {"smiles": "CCC(C)(O)CCCC(C)C", "note": "(stereo not given)", "Potency": "inactive"}, {"smiles": "CC1(COc2ccc(CC3SC(=O)NC3=O)cc2)CCCCC1", "note": "(stereo not given)", "Potency": "inactive"}, {"smiles": "Cc1ccc(S(N)(=O)=O)cc1", "Potency": "inactive"}, {"smiles": "CCCCCCCCS", "Potency": "inactive"}, {"smiles": "O=C(O)Cc1sc(-c2ccccc2)nc1-c1ccc(Cl)cc1", "Potency": "inactive"}, {"smiles": "Cc1nc2ccccc2n1Cc1ccc(Cl)cc1", "Potency": "inactive"}, {"smiles": "COc1c(C)c2c(c(O)c1C/C=C(\\C)CCC(=O)OCCN1CCOCC1)C(=O)OC2", "Potency": "inactive"}, {"smiles": "CCCC(C)C(=O)O", "note": "(stereo not given)", "Potency": "inactive"}, {"smiles": "CC1(O)CSC(C)(O)CS1", "note": "(stereo not given)", "Potency": "inactive"}, {"smiles": "CC[C@H]1CC[C@H](NCc2cc3c(cc2OC)[C@H]2C[C@H]2C(=O)N3C)[C@H](c2ccccc2)N1", "Potency": "inactive"}, {"smiles": "OCC1CCCO1", "note": "(stereo not given)", "Potency": "inactive"}, {"smiles": "CN1C(CSCC(F)(F)F)Nc2cc(Cl)c(S(N)(=O)=O)cc2S1(=O)=O", "note": "(stereo not given)", "Potency": "inactive"}, {"smiles": "Cc1cc(C(C)(C)C)cc(C)c1CC1=NCCN1", "Potency": "inactive"}, {"smiles": "N=C(N)c1ccc(OCCCOc2ccc(C(=N)N)cc2)cc1", "Potency": "inactive"}]}]}
